The experiment addresses Hexose transporter 1 (Plasmodium falciparum) (UniProt O97467). Kind of experiment: ST_JUDE_LEISH: Cytotoxicity at 2uM final concentration against transgenic Leishmania Mexicana promastigotes LmPfHT that are glucose transport deficient and complemented with the Plasmodium falciparum hexose transporter. Activity is measured by DNA content using SYBR green in vitro. The experiment is classed as functional.
With `Clc1ccccc1/C=C/c1cncnc1Nc1ccc2[nH]c(Cc3ccccc3)nc2c1`, the inhibition (usually the drop in the measured response relative to a control, in per cent) worked out at 2.53%.

`CN(Cc1cccc(O)c1)C1CCN(c2cc(NC(=O)c3cccc(F)c3)ccn2)CC1`: the inhibition is 1.18%.

`Nc1nc(N)c2c(ccc3nn(Cc4ccccc4)cc32)n1`: the inhibition is 0.59%.

Consider `CCCCNC(=O)[C@H](CC1CCCCC1)NC(=O)c1ccc(O)c(-c2cccc(C(F)(F)F)c2)c1`, for which the inhibition was 3.75%.

As for `O=C(Nc1ccc(C(F)(F)F)cc1)c1ccc(NCCCN2CCCCCC2)c([N+](=O)[O-])c1`, the inhibition was 6.55%.

As to `O=C(NCc1ccco1)c1ccc(CN2CCN(C(c3ccccc3)c3ccccc3)CC2)cc1`, the inhibition was 6.41%.

As to `CCc1c(C)nc(-n2nc(C)cc2NC(=O)CCc2ccccc2)[nH]c1=O`, the inhibition amounted to 2.79%.

For `Cc1[nH]cnc1CSCCNC(=N)NCCCCCCCCNC(=N)NCCSCc1nc[nH]c1C`, the inhibition was determined as 0.71%.

As for `COc1ccc(NC(=O)c2ccc(-c3cccc(OCc4ccccc4)c3)cc2)cc1N1CCN(C)CC1`, the inhibition turned out to be 0.6%.

As to `CNC(=O)C(C)N(c1ccc(Cl)cc1)c1nc(C(C)(C)C)cs1` (stereo unspecified), the inhibition was -2.14%.

Take `O=C(CCc1ccccc1)N[C@H](Cc1c[nH]c2ccccc12)C(=O)N1CCC(NCc2ccc3c(c2)Cc2ccccc2-3)CC1`: the inhibition came to 7.43%.

Turning to `COc1ccc(NC(=O)[C@H](Cc2ccccc2)Nc2nc(NCCN3CCCC3)ncc2C)cc1`, the inhibition came out at 2.57%.

Regarding `COc1ccc(CC(C)CON2C(N)=NC(N)=NC2(C)C)cc1` (stereo unspecified), the inhibition stood at 4.35%.

On to `CC(C)(C)NCCN(Cc1ccc(-c2ccc(C(F)(F)F)cc2)cc1)C(=O)Cn1c(CCc2cccc(F)c2F)nc(=O)c2ccccc21`, for which the inhibition was found to be 5%.

As for `Cc1cc([N+](=O)[O-])ccc1N1CCN(CCCCNC(=O)c2ccc(NC(=O)c3ccc(Cl)cc3)cc2)CC1`, the inhibition came to 4.19%.

Take `CC(C)OC(=O)c1cccnc1SCC(=O)Nc1ccc(C(F)(F)F)cc1Cl`: the inhibition is 1.68%.

Consider `Clc1cc(Cl)cc(Nc2ccnc(Nc3cc(Cl)cc(Cl)c3)n2)c1`, for which the inhibition amounted to 2.75%.

As for `CN(C)CC1CCCN1Cc1ccccc1-c1cnn(C)c(=O)c1Oc1ccc(F)cc1` (stereo unspecified), the inhibition is 4.08%.

Take `Cc1cccc2nc(-c3cccc(-c4cccc(CNCc5ccc(S(C)(=O)=O)cc5)c4)c3)[nH]c12`: the inhibition was found to be 0.32%.

On to `COc1ccc(-c2nc(NC(=O)Cc3coc4cc(OC)ccc34)sc2C)cc1`, for which the inhibition is 0.45%.

As for `CS(=O)(=O)CCNCc1cccc(-c2cc3c(Nc4ccc(OCc5ccccc5)cc4)ncnc3cn2)c1`, the inhibition was 10.7%.

As for `CC(C)n1cc(CN2CCCC(C(=O)Nc3cccc(-c4cc5ccccc5[nH]4)c3)C2)cn1` (stereo unspecified), the inhibition is -0.11%.

Take `Nc1nc(N)c2c(ccc3c2cnn3S(=O)(=O)N2CCCC2)n1`: the inhibition was 0.03%.

In the case of `Cc1ccc(NC(=O)c2cnc(N3CCN(c4ccncc4)CC3)c(Cl)c2)cc1`, the inhibition amounted to 16.1%.

As to `C[C@H](Cc1ccc(OCCCCCCOc2ccc(C[C@@H](C)NC(=O)[C@H](O)c3cccc(Cl)c3)cc2)cc1)NC[C@H](O)c1cccc(Cl)c1`, the inhibition turned out to be 5.41%.

As for `Cn1nc(-c2cccc(CNC3CCc4ccccc43)c2)c2cnc(NCCCN3CCCC3)nc21` (stereo unspecified), the inhibition was found to be 32.6%.
